Reference: PubChem BioAssay (NCI)
Several values for one entry are separate records, joined by “and”; a condition that tells them apart may be missing. Identical values can stand only once. This is part of a sample that, as a whole, favours compounds with a hit. Of some 83,000 tested, about 20% had one in any assay.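 96-well plates, one dose, 48 hours. Percent growth reported; active if below 10.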 Activity calls are given as the source filed them.

Assays:
Experiment in all cases: NCI-60 one-dose screen, 48 h (100 = growth as untreated, 0 = no growth, -100 = all killed)
Conditions in all cases: 10 µM unless noted
NCI-H23 lung = test system: NCI-H23 lung
NCI-H322M lung = test system: NCI-H322M lung
HOP-62 NSCLC = test system: HOP-62 NSCLC
NCI-H460 lung = test system: NCI-H460 lung
HOP-92 NSCLC = test system: HOP-92 NSCLC
NCI-H522 lung = test system: NCI-H522 lung
A549/ATCC NSCLC = test system: A549/ATCC NSCLC
786-0 renal = test system: 786-0 renal
COLO 205 colon = test system: COLO 205 colon
DU-145 prostate = test system: DU-145 prostate
K-562 leukemia = test system: K-562 leukemia
MALME-3M melanoma = test system: MALME-3M melanoma
MDA-MB-231 breast = test system: MDA-MB-231 breast
RXF 393 renal = test system: RXF 393 renal
SF-268 CNS = test system: SF-268 CNS
SF-295 CNS = test system: SF-295 CNS
SF-539 CNS = test system: SF-539 CNS
UACC-257 melanoma = test system: UACC-257 melanoma
M14 melanoma = test system: M14 melanoma
NCI-H226 lung = test system: NCI-H226 lung

Row | Structure (SMILES) | growth (NCI-H23 lung) | growth (NCI-H322M lung) | growth (HOP-62 NSCLC) | growth (NCI-H460 lung) | growth (HOP-92 NSCLC) | growth (NCI-H522 lung) | growth (A549/ATCC NSCLC) | growth (786-0 renal) | growth (COLO 205 colon) | growth (DU-145 prostate) | growth (K-562 leukemia) | growth (MALME-3M melanoma) | growth (MDA-MB-231 breast) | growth (RXF 393 renal) | growth (SF-268 CNS) | growth (SF-295 CNS) | growth (SF-539 CNS) | growth (UACC-257 melanoma) | growth (M14 melanoma) | growth (NCI-H226 lung)
1 | CCOc1ccc(N2C(N)=NC(N)=NC2(C)C)cc1 | 47.6% (inactive) and 83.8% (inactive) | 45.2% (inactive) and 99.4% (inactive) | 26.6% (inactive) and 84.5% (inactive) | 13.7% (inactive) and 104% (inactive) | 10.3% (inactive) and 72.5% (inactive) | -7.67% (active) and 90.1% (inactive) | 19.5% (inactive) and 44.8% (inactive) | 56.5% (inactive) and 84.2% (inactive) | -32.6% (active) and 83% (inactive) | 15.3% (inactive) and 104% (inactive) | 10% (inactive) and 72.3% (inactive) | 25.3% (inactive) and 91.9% (inactive) | 49.5% (inactive) and 102% (inactive) | -4.94% (active) and 98.1% (inactive) | 42.1% (inactive) and 97.5% (inactive) | -31.9% (active) and 95.8% (inactive) | -29.1% (active) and 92.4% (inactive) | 19.3% (inactive) and 72.1% (inactive) | 24.2% (inactive) and 89.3% (inactive) | –
2 | O=C(CC1(O)C(=O)Nc2ccc(Br)cc21)c1ccc(Cl)cc1 (stereo not drawn) | 96.8% (inactive) | 105% (inactive) | 88.7% (inactive) | 106% (inactive) | 86.1% (inactive) | – | 90.5% (inactive) | 114% (inactive) | 109% (inactive) | 107% (inactive) | 98.2% (inactive) | 103% (inactive) | 98.8% (inactive) | 96.4% (inactive) | 97.5% (inactive) | 106% (inactive) | 108% (inactive) | 88.1% (inactive) | 99.3% (inactive) | 80.1% (inactive)
3 | O=C1/C(=C/c2ccc(-c3ccccc3C(F)(F)F)o2)SC(=S)N1CCc1ccc(O)cc1 | 78.2% (inactive) | 75.6% (inactive) | 50.2% (inactive) | 48.3% (inactive) | 61% (inactive) | – | 45.7% (inactive) | 65% (inactive) | 48.1% (inactive) | 66.2% (inactive) | 17.5% (inactive) | 32.2% (inactive) | 67% (inactive) | 71.2% (inactive) | 51.4% (inactive) | 54.4% (inactive) | 54.2% (inactive) | 67% (inactive) | 34.4% (inactive) | 90.2% (inactive)
4 | c1ccc(Cc2cccc[n+]2C(c2ccccc2)c2ccccc2)cc1 | 38.2% (inactive) | 77.9% (inactive) | 72% (inactive) | 66.3% (inactive) | 32.5% (inactive) | – | 58.5% (inactive) | 85.6% (inactive) | 24.4% (inactive) | 68.9% (inactive) | 33% (inactive) | 23% (inactive) | 68.2% (inactive) | 93.3% (inactive) | 64.9% (inactive) | 73.6% (inactive) | 56.6% (inactive) | 7.44% (active) | 59.8% (inactive) | 74.7% (inactive)
5 | COC(=O)[C@H]1Cc2c([nH]c3ccccc23)[C@@H](c2cccs2)N1 | 104% (inactive) | 100% (inactive) | 102% (inactive) | 105% (inactive) | 105% (inactive) | – | 103% (inactive) | 91.4% (inactive) | 131% (inactive) | 106% (inactive) | 104% (inactive) | 97.6% (inactive) | 95.1% (inactive) | 107% (inactive) | 98.9% (inactive) | 100% (inactive) | 93.1% (inactive) | 105% (inactive) | 107% (inactive) | 98.3% (inactive)
6 | CCCN1C(=O)/C(=c2\sc3n(c2=O)NC2C(N=3)N(CC)C(=O)N2CC)c2ccccc21 (stereo not drawn) | 38.8% (inactive) | 55% (inactive) | 50.8% (inactive) | 18.5% (inactive) | 86.2% (inactive) | – | 42% (inactive) | 53.3% (inactive) | 23% (inactive) | 33.5% (inactive) | 13.7% (inactive) | 61.8% (inactive) | 24.4% (inactive) | -3.07% (active) | 70% (inactive) | 39.6% (inactive) | 1.12% (active) | 47.5% (inactive) | 23.3% (inactive) | 69.3% (inactive)
7 | CCN1C(=O)/C(=c2\sc3n(c2=O)C2C(NN=3)N(CC)C(=O)N2CC)c2ccccc21 (stereo not drawn) | 34.5% (inactive) | 46.5% (inactive) | 32.1% (inactive) | 4.65% (active) | 39.2% (inactive) | – | 32.8% (inactive) | 30.9% (inactive) | -11.5% (active) | 7% (active) | 7.63% (active) | 49.5% (inactive) | 23.9% (inactive) | -7.21% (active) | 61.7% (inactive) | 9.43% (active) | -20.9% (active) | 96.5% (inactive) | 46.2% (inactive) | 103% (inactive)
8 | Cc1ccc(-c2nc3nc(-c4ccc(F)cc4)nc(N4CCCNCC4)c3o2)cc1 | -79.2% (active) | -99% (active) | -62.2% (active) | -83.2% (active) | -57.6% (active) | – | -82.4% (active) | -86.4% (active) | -77.6% (active) | -94.8% (active) | -28.4% (active) | -72.7% (active) | -85.1% (active) | -79.8% (active) | -65.7% (active) | -86.3% (active) | -97.9% (active) | -72.2% (active) | -86.6% (active) | 112% (inactive)
9 | O=C(/C=C/c1ccc(Cl)s1)c1ccc(Cl)s1 | 89.4% (inactive) and 110% (inactive) | 97.4% (inactive) | – | 101% (inactive) and 115% (inactive) | 79.3% (inactive) and 105% (inactive) | 70.1% (inactive) and 87.1% (inactive) | 96.8% (inactive) | 79.7% (inactive) and 94.8% (inactive) | 112% (inactive) and 122% (inactive) | 97.8% (inactive) and 114% (inactive) | 95% (inactive) and 92.6% (inactive) | 114% (inactive) | 108% (inactive) and 112% (inactive) | 90.8% (inactive) and 89.7% (inactive) | 100% (inactive) and 109% (inactive) | 90.7% (inactive) | 114% (inactive) and 98.3% (inactive) | 101% (inactive) and 103% (inactive) | 101% (inactive) and 115% (inactive) | 91.4% (inactive) and 102% (inactive)
10 | Clc1ccc(/C=N\N2CCCCCC2)cc1 | 97.8% (inactive) | 104% (inactive) | 105% (inactive) and 95.9% (inactive) | 108% (inactive) and 119% (inactive) | – | 123% (inactive) and 83.6% (inactive) | 94.2% (inactive) and 104% (inactive) | 101% (inactive) and 97.5% (inactive) | 124% (inactive) and 130% (inactive) | 112% (inactive) and 102% (inactive) | 87.7% (inactive) | 98% (inactive) | 89.7% (inactive) and 99.9% (inactive) | 92% (inactive) and 119% (inactive) | 103% (inactive) and 115% (inactive) | 96.4% (inactive) and 95.9% (inactive) | 115% (inactive) and 92% (inactive) | 104% (inactive) and 109% (inactive) | 104% (inactive) and 111% (inactive) | 93.8% (inactive) and 125% (inactive)
11 | O=C1C(Nc2ccc(Cl)cc2)=C(I)C(=O)c2ncccc21 | 9.7% (active) | 64.3% (inactive) | 48.1% (inactive) | 17.5% (inactive) | -90.4% (active) | – | 35.5% (inactive) | 26.1% (inactive) | -45.9% (active) | 13.6% (inactive) | 8.51% (active) | -46.5% (active) | -46.4% (active) | 41.7% (inactive) | 28.9% (inactive) | 75.2% (inactive) | 7.82% (active) | 40.2% (inactive) | -3.93% (active) | 88.4% (inactive)
12 | Nc1ccccc1SC(CC(=O)c1ccccc1)c1ccc([N+](=O)[O-])cc1 (stereo not drawn) | 93.2% (inactive) and 84.7% (inactive) | 107% (inactive) and 83.8% (inactive) | 106% (inactive) and 102% (inactive) | 103% (inactive) and 105% (inactive) | 71.4% (inactive) | 96.9% (inactive) and 76.4% (inactive) | 93.9% (inactive) and 82% (inactive) | 106% (inactive) and 93.3% (inactive) | 91.6% (inactive) and 102% (inactive) | 110% (inactive) and 88% (inactive) | 68.8% (inactive) and 13.2% (inactive) | 112% (inactive) and 74.5% (inactive) | 84.1% (inactive) and 85.2% (inactive) | 102% (inactive) and 91.2% (inactive) | 98.7% (inactive) and 82.1% (inactive) | 90.2% (inactive) and 85.2% (inactive) | 107% (inactive) and 105% (inactive) | 107% (inactive) and 86.7% (inactive) | 108% (inactive) and 85.8% (inactive) | –
